From the supplement of paper PMC10849652
Targets with a hit are over-represented here; the source holds about 7,900 in all. About 0.6% of all pairs of compound and target were hits. Unmarked numbers belong to inactive results.

How the values were obtained:
Test in all cases: log2 fold change, soluble protein after heating vs DMSO (PISA); higher = thermal stabilisation; K562 cells, 10 uM, 30 min; active = over 0.2 and 3.5 SD of the protein, either way, in both replicates (recomputed)
[1] = compound: CN1CCN(CCOc2cc(OC3CCOCC3)c3c(Nc4c(Cl)ccc5c4OCO5)ncnc3c2)CC1 [saracatinib]
Method in brief: (§1)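 Thermal stability values are relative to control samples and come from duplicates. They are expressed as log2 fold changes. For measurement, K562 cells (2×10^6 cells/mL) received 10 μM compound for 30 min, and aliquots were heated for 3 min over 48°C-58°C, pooled, and extracted at 4°C in PBS with 0.5% NP-40. Soluble protein, the supernatant after 21,000xg for 90 min, was quantified by TMTpro 16plex LC-MS/MS with equalised channel sums.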

[2] = compound: CN1CCN(c2nc(C3=C(c4c[nH]c5ccccc45)C(=O)NC3=O)c3ccccc3n2)CC1 [sotrastaurin]
Method in brief: as §1

[3] = compound: CN1CC[C@H](c2c(O)cc(O)c3c(=O)cc(-c4ccccc4Cl)oc23)[C@H](O)C1 [alvocidib]
Method in brief: as §1

[4] = compound: CN1CCc2c(c3ccccc3n2Cc2ccc(C(=O)NO)cc2)C1 [Tubastatin A]
Method in brief: as §1

[5] = compound: CNC(=O)C1=CC=CC=C1NC2=NC(=NC=C2Cl)NC3=C(C=C(C=C3)N4CCOCC4)OC
Method in brief: as §1

[6] = compound: CNC(=O)c1ccc(Nc2ncc(C(F)(F)F)c(NCc3nccnc3N(C)S(C)(=O)=O)n2)cc1 [defactinib]
Method in brief: as §1

[7] = compound: CNCc1ccc(-c2[nH]c3cc(F)cc4c3c2CCNC4=O)cc1 [rucaparib]
Method in brief: as §1

[8] = compound: CNc1nc(-c2ccc3c(N)n[nH]c3c2)cc(N2C[C@@H](C(=O)NC3CCCCC3)CC[C@H]2C)n1
Method in brief: as §1

[9] = compound: COC(=O)N[C@@H](C)CNc1nccc(-c2cn(C(C)C)nc2-c2cc(Cl)cc(NS(C)(=O)=O)c2F)n1 [encorafenib]
Method in brief: as §1

[10] = compound: COC(=O)[C@H](CCSC)NC(=O)C1=C(C=C(C=C1)NC[C@H](CS)N)C2=CC=CC=C2
Method in brief: as §1

[11] = compound: COC1=CC=C(C=C1)CN2C=CC3=C2C=C(C=C3)C(=O)NO
Method in brief: as §1

[12] = compound: CON(C)C(=O)N1N=C(c2cc(F)ccc2F)S[C@@]1(CCCN)c1ccccc1 [filanesib]
Method in brief: as §1

[13] = compound: CO[C@H]1C[C@@H]2CC[C@@H](C)[C@@](O)(O2)C(=O)C(=O)N2CCCC[C@H]2C(=O)O[C@H]([C@H](C)C[C@@H]2CC[C@H](n3cnnn3)[C@H](OC)C2)CC(=O)[C@H](C)/C=C(\C)[C@@H](O)[C@@H](OC)C(=O)[C@H](C)C[C@H](C)/C=C/C=C/C=C/1C [zotarolimus]
Method in brief: as §1

[14] = compound: COc1cc(C(=O)O)ccc1NC(=O)[C@@H]1N[C@@H](CC(C)(C)C)[C@](C#N)(c2ccc(Cl)cc2F)[C@H]1c1cccc(Cl)c1F [idasanutlin]
Method in brief: as §1

[15] = compound: COc1cc(Nc2ncc3c(n2)-c2ccc(Cl)cc2C(c2c(F)cccc2OC)=NC3)ccc1C(=O)O [alisertib]
Method in brief: as §1

[16] = compound: COc1cc2nc(-c3cc(F)ccc3O)nc(N[C@@H]3CNC[C@H]3C(C)(C)O)c2cc1OC
Method in brief: as §1

[17] = compound: COc1cc2ncnc(Nc3ccc(F)c(Cl)c3)c2cc1OCCCN1CCOCC1 [gefitinib]
Method in brief: as §1

[18] = compound: COc1cccc2cc(-c3nc([C@H]4CC[C@H](C(=O)O)CC4)n4ncnc(N)c34)[nH]c12
Method in brief: as §1

[19] = compound: CS(=O)(=O)CCNCc1ccc(-c2ccc3ncnc(Nc4ccc(OCc5cccc(F)c5)c(Cl)c4)c3c2)o1 [lapatinib]
Method in brief: as §1

[20] = compound: CS(=O)(=O)N1CCN(Cc2cc3nc(-c4cccc5[nH]ncc45)nc(N4CCOCC4)c3s2)CC1 [pictilisib]
Method in brief: as §1

UniProt Q53FZ2, sequence (Q53FZ2 whole entry, looked up): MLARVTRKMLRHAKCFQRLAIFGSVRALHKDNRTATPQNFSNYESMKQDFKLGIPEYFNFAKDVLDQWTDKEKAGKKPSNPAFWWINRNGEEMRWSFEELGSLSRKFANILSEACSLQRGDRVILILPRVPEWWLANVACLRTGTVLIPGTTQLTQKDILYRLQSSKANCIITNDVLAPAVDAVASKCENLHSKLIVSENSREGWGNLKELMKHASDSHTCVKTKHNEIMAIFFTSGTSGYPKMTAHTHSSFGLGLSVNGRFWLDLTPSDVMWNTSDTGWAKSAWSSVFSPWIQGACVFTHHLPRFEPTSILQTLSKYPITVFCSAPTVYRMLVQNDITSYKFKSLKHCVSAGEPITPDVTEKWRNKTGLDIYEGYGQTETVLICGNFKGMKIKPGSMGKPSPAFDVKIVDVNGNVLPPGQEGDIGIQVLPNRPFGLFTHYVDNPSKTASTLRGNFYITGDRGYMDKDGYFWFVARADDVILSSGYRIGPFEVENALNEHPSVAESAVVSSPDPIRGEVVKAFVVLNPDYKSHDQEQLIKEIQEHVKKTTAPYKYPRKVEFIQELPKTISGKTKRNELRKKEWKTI
UniProt Q9H0E9, sequence (Q9H0E9 whole entry, looked up): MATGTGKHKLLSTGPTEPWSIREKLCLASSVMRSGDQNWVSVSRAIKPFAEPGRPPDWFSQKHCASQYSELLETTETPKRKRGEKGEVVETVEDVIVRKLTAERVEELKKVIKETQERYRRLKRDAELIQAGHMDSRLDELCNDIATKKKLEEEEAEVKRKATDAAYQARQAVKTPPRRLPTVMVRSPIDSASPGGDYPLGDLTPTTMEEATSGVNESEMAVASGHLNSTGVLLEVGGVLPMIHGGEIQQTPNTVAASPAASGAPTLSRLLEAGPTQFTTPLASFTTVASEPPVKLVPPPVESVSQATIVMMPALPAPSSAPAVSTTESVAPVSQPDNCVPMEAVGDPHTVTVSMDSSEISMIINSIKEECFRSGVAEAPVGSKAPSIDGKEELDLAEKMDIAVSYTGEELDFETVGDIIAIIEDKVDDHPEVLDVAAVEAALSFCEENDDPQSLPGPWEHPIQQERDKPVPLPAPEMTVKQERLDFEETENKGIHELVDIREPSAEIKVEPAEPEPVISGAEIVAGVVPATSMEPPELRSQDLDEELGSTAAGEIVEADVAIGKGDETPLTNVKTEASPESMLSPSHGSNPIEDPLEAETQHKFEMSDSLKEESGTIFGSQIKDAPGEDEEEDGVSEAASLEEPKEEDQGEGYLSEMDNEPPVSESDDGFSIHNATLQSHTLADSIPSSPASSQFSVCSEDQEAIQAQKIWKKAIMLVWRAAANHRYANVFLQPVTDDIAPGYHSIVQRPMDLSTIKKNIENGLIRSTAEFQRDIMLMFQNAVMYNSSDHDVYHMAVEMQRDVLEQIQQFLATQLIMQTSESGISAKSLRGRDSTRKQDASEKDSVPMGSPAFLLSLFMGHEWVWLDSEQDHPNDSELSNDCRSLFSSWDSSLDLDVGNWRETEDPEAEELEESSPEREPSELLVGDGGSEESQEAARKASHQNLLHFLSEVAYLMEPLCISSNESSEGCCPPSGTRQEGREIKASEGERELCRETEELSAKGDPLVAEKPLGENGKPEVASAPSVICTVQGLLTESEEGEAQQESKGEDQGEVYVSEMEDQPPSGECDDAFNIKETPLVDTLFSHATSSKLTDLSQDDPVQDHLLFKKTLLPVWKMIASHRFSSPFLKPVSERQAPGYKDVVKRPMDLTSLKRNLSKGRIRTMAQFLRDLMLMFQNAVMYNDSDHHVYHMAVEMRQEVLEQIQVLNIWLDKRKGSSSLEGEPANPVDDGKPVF
UniProt P53367, sequence (P53367 whole entry, looked up): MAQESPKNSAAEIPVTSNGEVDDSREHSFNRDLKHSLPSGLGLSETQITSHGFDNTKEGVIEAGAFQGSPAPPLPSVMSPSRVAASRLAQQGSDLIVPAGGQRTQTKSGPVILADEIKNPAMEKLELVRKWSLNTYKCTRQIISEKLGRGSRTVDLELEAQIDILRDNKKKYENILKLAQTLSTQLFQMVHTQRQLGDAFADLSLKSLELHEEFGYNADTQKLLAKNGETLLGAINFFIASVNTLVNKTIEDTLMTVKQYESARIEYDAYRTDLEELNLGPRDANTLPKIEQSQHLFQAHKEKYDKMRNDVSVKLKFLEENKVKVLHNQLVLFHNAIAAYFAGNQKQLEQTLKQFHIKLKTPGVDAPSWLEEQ
UniProt Q14137, sequence (Q14137 whole entry, looked up): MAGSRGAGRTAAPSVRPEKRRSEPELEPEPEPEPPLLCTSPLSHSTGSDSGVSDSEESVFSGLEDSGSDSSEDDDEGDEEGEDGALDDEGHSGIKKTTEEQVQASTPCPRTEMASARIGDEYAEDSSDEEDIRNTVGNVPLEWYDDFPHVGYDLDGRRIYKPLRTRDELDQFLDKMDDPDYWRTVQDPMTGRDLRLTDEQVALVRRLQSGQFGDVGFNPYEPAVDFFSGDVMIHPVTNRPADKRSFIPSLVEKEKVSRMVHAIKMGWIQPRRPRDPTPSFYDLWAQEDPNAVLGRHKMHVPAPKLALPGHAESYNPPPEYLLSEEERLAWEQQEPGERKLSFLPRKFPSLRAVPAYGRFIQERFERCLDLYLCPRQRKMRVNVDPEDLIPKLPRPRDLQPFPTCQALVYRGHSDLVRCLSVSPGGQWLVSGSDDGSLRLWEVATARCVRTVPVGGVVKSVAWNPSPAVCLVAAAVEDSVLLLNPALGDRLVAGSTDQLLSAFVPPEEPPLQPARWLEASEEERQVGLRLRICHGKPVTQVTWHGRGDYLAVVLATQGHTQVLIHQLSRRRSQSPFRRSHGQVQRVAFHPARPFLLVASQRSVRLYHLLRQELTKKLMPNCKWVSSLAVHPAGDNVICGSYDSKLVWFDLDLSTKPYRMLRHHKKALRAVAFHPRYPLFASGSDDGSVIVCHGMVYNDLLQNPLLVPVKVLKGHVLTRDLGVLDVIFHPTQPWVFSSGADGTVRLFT
UniProt P42330, sequence (P42330 whole entry, looked up): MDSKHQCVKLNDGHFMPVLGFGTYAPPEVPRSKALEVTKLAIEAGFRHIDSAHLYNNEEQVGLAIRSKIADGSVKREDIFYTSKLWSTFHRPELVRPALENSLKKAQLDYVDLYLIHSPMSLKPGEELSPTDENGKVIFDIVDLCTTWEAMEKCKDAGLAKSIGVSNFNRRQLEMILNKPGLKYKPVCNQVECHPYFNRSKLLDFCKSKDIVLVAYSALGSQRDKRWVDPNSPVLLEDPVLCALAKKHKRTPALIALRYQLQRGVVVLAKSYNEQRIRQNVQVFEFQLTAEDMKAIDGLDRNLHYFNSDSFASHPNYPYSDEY
UniProt Q8N6D5, sequence (Q8N6D5 whole entry, looked up): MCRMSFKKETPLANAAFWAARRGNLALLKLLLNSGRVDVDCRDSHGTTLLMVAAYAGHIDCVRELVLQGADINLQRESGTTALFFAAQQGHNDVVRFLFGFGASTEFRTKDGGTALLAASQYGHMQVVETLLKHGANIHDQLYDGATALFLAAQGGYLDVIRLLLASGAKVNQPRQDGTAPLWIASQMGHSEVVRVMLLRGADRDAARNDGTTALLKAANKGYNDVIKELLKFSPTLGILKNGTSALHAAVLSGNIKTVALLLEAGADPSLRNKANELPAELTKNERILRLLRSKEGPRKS
UniProt P53680, sequence (P53680 whole entry, looked up): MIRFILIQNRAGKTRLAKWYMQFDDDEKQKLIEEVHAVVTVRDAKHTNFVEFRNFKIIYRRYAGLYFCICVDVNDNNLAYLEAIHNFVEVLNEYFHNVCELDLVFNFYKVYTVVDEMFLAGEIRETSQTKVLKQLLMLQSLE
UniProt Q9NX46, sequence (Q9NX46 whole entry, looked up): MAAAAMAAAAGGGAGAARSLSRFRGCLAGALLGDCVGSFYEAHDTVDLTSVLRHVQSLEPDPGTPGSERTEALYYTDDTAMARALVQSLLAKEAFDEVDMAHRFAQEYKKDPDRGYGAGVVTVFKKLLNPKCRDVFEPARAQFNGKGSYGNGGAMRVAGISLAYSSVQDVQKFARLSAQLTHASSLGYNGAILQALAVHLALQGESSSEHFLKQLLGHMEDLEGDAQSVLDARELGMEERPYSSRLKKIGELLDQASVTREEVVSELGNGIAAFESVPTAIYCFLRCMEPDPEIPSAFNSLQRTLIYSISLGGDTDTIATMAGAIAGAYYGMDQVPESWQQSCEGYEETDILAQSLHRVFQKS
UniProt P56211, sequence (P56211 whole entry, looked up): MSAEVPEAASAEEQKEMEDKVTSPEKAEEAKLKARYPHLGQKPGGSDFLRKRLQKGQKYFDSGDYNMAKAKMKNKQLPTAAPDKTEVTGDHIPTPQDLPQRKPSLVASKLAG
UniProt P36405, sequence (P36405 whole entry, looked up): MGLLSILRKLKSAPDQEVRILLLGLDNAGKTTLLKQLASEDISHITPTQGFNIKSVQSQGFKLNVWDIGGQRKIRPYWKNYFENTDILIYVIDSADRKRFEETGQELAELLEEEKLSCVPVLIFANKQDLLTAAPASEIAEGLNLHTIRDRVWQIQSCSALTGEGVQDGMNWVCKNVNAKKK
UniProt Q9UII2, sequence (Q9UII2 whole entry, looked up): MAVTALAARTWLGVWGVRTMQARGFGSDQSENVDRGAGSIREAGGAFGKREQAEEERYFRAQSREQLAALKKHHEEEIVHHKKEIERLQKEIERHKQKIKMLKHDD
UniProt Q15904, sequence (Q15904 whole entry, looked up): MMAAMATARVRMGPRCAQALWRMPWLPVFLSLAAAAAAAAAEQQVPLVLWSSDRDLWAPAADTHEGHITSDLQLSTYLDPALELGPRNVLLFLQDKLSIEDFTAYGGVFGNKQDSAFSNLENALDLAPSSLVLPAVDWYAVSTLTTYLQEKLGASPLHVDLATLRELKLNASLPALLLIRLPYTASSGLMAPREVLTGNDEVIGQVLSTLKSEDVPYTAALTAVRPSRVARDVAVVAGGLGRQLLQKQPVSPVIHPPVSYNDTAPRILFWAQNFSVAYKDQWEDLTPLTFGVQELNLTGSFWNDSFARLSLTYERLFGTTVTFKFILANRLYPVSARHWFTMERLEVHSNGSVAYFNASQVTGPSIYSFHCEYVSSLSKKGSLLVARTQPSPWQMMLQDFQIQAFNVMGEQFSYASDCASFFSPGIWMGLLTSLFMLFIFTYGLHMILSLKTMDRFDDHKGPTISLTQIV

Row | Target | log2 fold change [1] | log2 fold change [2] | log2 fold change [3] | log2 fold change [4] | log2 fold change [5] | log2 fold change [6] | log2 fold change [7] | log2 fold change [8] | log2 fold change [9] | log2 fold change [10] | log2 fold change [11] | log2 fold change [12] | log2 fold change [13] | log2 fold change [14] | log2 fold change [15] | log2 fold change [16] | log2 fold change [17] | log2 fold change [18] | log2 fold change [19] | log2 fold change [20]
1 | ACSM3 (UniProt Q53FZ2) | 0.031 | 0.018 | -0.021 | 0.009 | 0.053 | -0.148 | 0.142 | -0.09 | 0.021 | -0.064 | 0.134 | -0.056 | 0.009 | -0.017 | -0.033 | 0.101 | -0.034 | 0.028 | -0.025 | 0.198
2 | BOP1 (UniProt Q14137) | 0.011 | -0.043 | -0.082 | -0.013 | 0.015 | -0.157 | 0.066 | -0.016 | 0.155 | 0.046 | -0.059 | 0.161 | 0.054 | 0.077 | -0.131 | -0.085 | 0.017 | -0.012 | -0.034 | 0
3 | ATP6AP1 (UniProt Q15904) | -0.021 | -0.097 | 0.055 | 0.043 | -0.011 | 0.066 | -0.057 | -0.006 | 0.053 | -0.031 | -0.099 | -0.064 | 0.025 | 0.009 | 0.166 | -0.068 | -0.009 | -0.057 | 0.019 | -0.017
4 | ATP11A (UniProt P98196) | 0.082 | 0.094 | 0.059 | 0.007 | -0.002 | -0.093 | 0.192 | 0.044 | 0.008 | 0.017 | -0.027 | 0.036 | 0.011 | 0.004 | 0.23 | 0.026 | 0.057 | 0.015 | -0.033 | 0.007
5 | ANKRD29 (UniProt Q8N6D5) | -0.089 | -0.011 | -0.016 | 0.27 | -0.02 | -0.04 | -0.227 | 0.118 | 0 | -0.038 | 0.339 | -0.122 | 0.011 | -0.077 | -0.044 | 0.279 | -0.066 | -0.08 | -0.126 | 0.177
6 | ATP5IF1 (UniProt Q9UII2) | -0.111 | 0.111 | 0.013 | -0.039 | -0.014 | 0.046 | -0.011 | 0.011 | -0.063 | -0.244 (active) | -0.02 | -0.067 | 0.004 | 0.093 | -0.062 | 0.024 | 0.013 | 0.03 | -0.043 | -0.016
7 | ARL3 (UniProt P36405) | 0.021 | -0.008 | -0.01 | -0.012 | -0.025 | -0.025 | -0.033 | -0.035 | -0.022 | 0.022 | 0 | -0.017 | -0.006 | -0.062 | -0.076 | -0.007 | -0.018 | 0.047 | -0.03 | 0.031
8 | BAP1 (UniProt Q92560) | -0.091 | 0.089 | 0.053 | 0.042 | -0.1 | 0.09 | 0.037 | 0.061 | 0.014 | -0.017 | 0.032 | 0.111 | 0.046 | 0.164 | -0.112 | -0.006 | -0.055 | -0.024 | 0.119 | 0.062
9 | ARPP19 (UniProt P56211) | -0.002 | 0.01 | 0.032 | -0.047 | -0.015 | -0.089 | -0.05 | -0.056 | -0.016 | 0.002 | 0.294 (active) | 0.033 | -0.016 | 0.002 | -0.061 | -0.184 | -0.007 | 0.075 | -0.01 | -0.073
10 | ADRM1 (UniProt Q16186) | -0.086 | -0.091 | 0.042 | 0.18 | -0.067 | 0.087 | -0.022 | 0.111 | 0.108 | 0.017 | 0.088 | 0.008 | 0.057 | -0.073 | -0.031 | -0.029 | -0.055 | -0.045 | 0.022 | -0.013
11 | BRD8 (UniProt Q9H0E9) | 0.004 | -0.001 | 0.004 | -0.097 | -0.017 | -0.047 | -0.012 | -0.08 | -0.027 | -0.009 | -0.013 | 0.064 | -0.029 | 0.08 | -0.061 | -0.032 | 0.005 | 0.017 | -0.009 | 0.103
12 | ARFIP1 (UniProt P53367) | 0.043 | -0.037 | -0.031 | 0.047 | -0.351 (active) | -0.08 | -0.086 | 0.075 | -0.01 | 0.163 | 0.354 | -0.049 | -0.021 | 0.094 | 1.31 | 0.042 | -0.091 | -0.005 | -0.076 | -0.076
13 | ADPRHL2 (UniProt Q9NX46) | 0.039 | -0.001 | -0.003 | 0.031 | 0.049 | 0.015 | -0.085 | -0.026 | -0.009 | -0.116 | 0.111 | -0.08 | 0.022 | -0.06 | 0.009 | 0.245 (active) | -0.028 | 0.012 | 0.03 | 0.078
14 | ATG9A (UniProt Q7Z3C6) | 0.016 | -0.084 | -0.086 | 0.067 | -0.029 | -0.09 | -0.008 | -0.052 | 0.055 | -0.013 | 0.008 | -0.113 | -0.014 | -0.003 | 0.064 | -0.073 | 0.011 | -0.015 | -0.045 | 0.075
15 | AKR1C3 (UniProt P42330) | 0.05 | 0.093 | -0.054 | 0.044 | 0.188 | 0.222 | 0.061 | 0.424 | -0.081 | 0.007 | 0.87 (active) | -0.028 | 0.066 | -0.074 | -0.087 | -0.176 | 0.031 | -0.214 | -0.065 | 0.061
16 | AP2S1 (UniProt P53680) | 0.012 | 0.009 | -0.009 | 0.009 | 0.077 | 0.038 | 0.019 | -0.012 | 0.077 | 0.025 | -0.031 | 0.037 | 0.013 | -0.033 | -0.159 | 0.023 | 0.017 | -0.061 | -0.022 | -0.023
